Gli-Sufu block = blocks Gli-Sufu signaling in a luciferase reporter; Sufu-KO-LIGHT fibroblasts, Gli luciferase reporter luminescence; inhibition, % at 5 µM; 0.74% of 340,000 active; AID 588413;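 active means inhibition above about 55%, limit read from the data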;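 further: 0% = DMSO-treated cells and 100% = wells with medium but no cells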
Jurkat NFkB inh = inhibitors of the PMA/ionomycin-induced NF-kB reporter in Jurkat cells; PMA/ionomycin-induced NF-kB luciferase reporter, luminescence; inhibition, % at 4 µM; 0.53% of 330,000 active; in the data active means inhibition above about 50%
KLF5 inh = suppresses KLF5 promoter-driven expression | DLD-1 KLF5 promoter-luciferase reporter, luminescence | AID 1700 | 0.23% of 290,000 active | inhibition, % at 5 µM;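 active means inhibition above a per-plate limit of that plate's mean compound inhibition plus 3 SD, cut at about 60% in these data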;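 further: 0% = DMSO wells and 100% = LY294002 at 200 µM; higher means less KLF5 promoter-driven luciferase light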
Mdm2-MdmX inh = inhibitors of human Mdm2/MdmX interaction; O15151+Q00987; SaOS-2 split-luciferase Mdm2/MdmX complementation, luminescence; inhibition, % at 8 µM; 3% of 330,000 active; AID 485346;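 active means inhibition of at least 50% at 8 µM in the primary screen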
Target sequence (O15151 whole entry, looked up): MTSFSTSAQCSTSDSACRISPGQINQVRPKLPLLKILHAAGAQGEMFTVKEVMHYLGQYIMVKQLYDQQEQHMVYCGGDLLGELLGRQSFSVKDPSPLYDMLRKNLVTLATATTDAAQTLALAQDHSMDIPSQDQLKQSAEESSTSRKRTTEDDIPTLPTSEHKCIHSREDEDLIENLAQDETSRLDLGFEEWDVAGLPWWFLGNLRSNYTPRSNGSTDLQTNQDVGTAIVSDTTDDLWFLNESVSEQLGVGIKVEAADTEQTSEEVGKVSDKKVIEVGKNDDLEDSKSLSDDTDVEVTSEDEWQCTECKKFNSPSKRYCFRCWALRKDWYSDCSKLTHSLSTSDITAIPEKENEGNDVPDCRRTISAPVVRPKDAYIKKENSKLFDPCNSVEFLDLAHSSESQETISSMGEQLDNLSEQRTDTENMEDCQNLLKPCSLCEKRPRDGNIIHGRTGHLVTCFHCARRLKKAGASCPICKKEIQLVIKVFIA
Target sequence (Q00987 whole entry, looked up): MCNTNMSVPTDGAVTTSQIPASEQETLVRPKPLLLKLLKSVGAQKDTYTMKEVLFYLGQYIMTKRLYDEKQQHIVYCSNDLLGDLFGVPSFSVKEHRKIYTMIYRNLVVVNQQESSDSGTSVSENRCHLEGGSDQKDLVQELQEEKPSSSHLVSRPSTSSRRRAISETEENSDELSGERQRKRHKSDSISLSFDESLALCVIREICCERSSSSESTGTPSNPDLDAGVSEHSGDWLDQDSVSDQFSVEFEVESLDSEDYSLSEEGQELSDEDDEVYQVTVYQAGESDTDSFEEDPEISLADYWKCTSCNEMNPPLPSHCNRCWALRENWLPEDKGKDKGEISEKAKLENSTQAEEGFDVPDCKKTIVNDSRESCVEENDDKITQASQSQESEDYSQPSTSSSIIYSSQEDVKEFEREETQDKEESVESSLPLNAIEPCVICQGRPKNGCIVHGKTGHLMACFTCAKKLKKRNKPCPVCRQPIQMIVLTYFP
697 NFkB inh = lowers PMA/ionomycin-induced NF-kB signal in 697 B cells; 0.33% of 330,000 active; AID 435022; 697 B-cell NF-kB luciferase reporter, 16 h; inhibition, % at 4 µM; in the data active means inhibition above about 35%
aSyn UTR inh = 5' untranslated region of α-synuclein, MLPCN primary screen; 0.82% of 300,000 active; alpha-synuclein 5'UTR reporter, inhibitor activity; inhibition, % (tested at 7.5 µM); in the data active means inhibition above about 60%;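 further: H4 neuroglioblastoma cells stably carrying SNCA 5'UTR luciferase fusion; 0% = DMSO wells and 100% = positive control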
Active calls of the source: *; x = not tested or not shown. Sampled rows, rich in hits. Any-hit rate of the full collection: about 4.1%.

SMILES	Gli-Sufu block	Jurkat NFkB inh	KLF5 inh	Mdm2-MdmX inh	697 NFkB inh	aSyn UTR inh
COC(=O)[C@H](Cc1ccccc1)NC(=O)N1CCN(c2ccc(F)cc2)CC1	6	4	-11	17	-3	-23
C/C(=N\NC(=O)c1ccc(NS(=O)(=O)c2cccs2)cc1)c1ccncc1	8	-17	-14	5	0	2
CCCCCCN(C(=O)CCCCCN1C(=O)NC(c2ccc(C3CCCCC3)cc2)C(C(=O)OCc2ccccc2)=C1C)C(C(=O)NCCCC)c1ccc(OCC(=O)OC)c(C(=O)OC)c1 (stereo not given)	x	x	x	x	x	2
O=C(NC1CCCc2ccccc21)c1n[nH]c(=O)c2ccccc12 (stereo not given)	5	8	2	16	26	88*
O=C1CCCc2c1[nH]c1ccc(Cl)cc21	-22	0	-21	31	-13	63*
CSC1=C(C#N)C(c2ccc(Cl)cc2)C2=C(CC(C)(C)CC2=O)N1 (stereo not given)	14	22	x	17	10	71*
c1ccc(-c2cn3nc4c(nc3n2)CCCC4)cc1	-46	-42	-39	35	-22	109*
CN1CCN(c2ccc(S(=O)(=O)N3CCOCC3)cc2)CC1	4	-5	-38	12	-27	5
Cc1ccc(S(=O)(=O)NCC(=O)NCc2ccncc2)cc1	-12	0	-3	-5	0	17
CCC(C)Sc1cc(-c2nc3ccc(C)cn3c2NCc2ccccc2)ccc1OC (stereo not given)	66*	x	x	x	x	-14
Cc1cc(C)c2cc(CN(Cc3ccco3)C(=S)NCC3CCCO3)c(=O)[nH]c2c1 (stereo not given)	-23	-5	-13	10	14	31
CC(C)(C)NC(=O)C(=O)NNC(=O)c1ccccc1	12	0	-43	-7	2	-3
CCOC(=O)C1(CC2CCCCO2)CCN(S(=O)(=O)c2c(C)nn(C)c2C)CC1 (stereo not given)	0	7	-1	7	10	-1
O=C(O)CCC1(c2ccccc2)NC(=O)NC1=O (stereo not given)	6	2	-11	-21	4	3
COc1ccc(-c2cc(N)n(S(=O)(=O)c3ccc(C)cc3)n2)c(OC)c1	6	-2	-6	-6	7	10
CN1C(=O)Cc2cc(S(=O)(=O)N3CCN(c4cccc(Cl)c4)CC3)ccc21	1	-3	-20	5	9	18
CCCCC1CCC(c2nc(-c3ccccn3)no2)CC1 (stereo not given)	10	-71	-16	-23	-111	97*
CC1CN(C(=O)CCNS(=O)(=O)c2ccc(Br)cc2)CC(C)O1 (stereo not given)	0	5	x	6	7	9
CCOC(=O)C1(CCOc2ccccc2)CCN(Cc2cccc3nonc23)CC1	31	18	-10	8	-37	4
O=C(O)c1cccc(NC(=S)NC(NC(=O)c2cccc([N+](=O)[O-])c2)C(Cl)(Cl)Cl)c1 (stereo not given)	-5	-4	7	16	-28	-39
O=C(NC(=S)Nc1ccc(-c2ccccc2)cc1)c1ccccc1	-23	x	x	x	x	x
O=C(/C=C/c1ccco1)Oc1cc(Br)cc(/C=N/NC(=O)c2ccccc2O)c1	42	x	-5	x	x	96*
CCOc1ccccc1C(=O)Nc1cc2c(cc1N1CCCC1)n(CC)c(=O)n2CC	58*	-11	-40	29	-50	12
COc1ccc(-c2nc(-c3cccs3)no2)cc1	-98	-103	-5	-80	-224	83*
O=C(/C=C/c1ccco1)Nc1nc(-c2ccc(F)c(F)c2)cs1	58*	-6	-25	10	-96	-100
SMILES	Gli-Sufu block	Jurkat NFkB inh	KLF5 inh	Mdm2-MdmX inh	697 NFkB inh	aSyn UTR inh
Cc1ccc2[nH]c(-c3ccccc3)cc(=O)c2c1	-41	25	57	11	-147	89*
CC(=O)Nc1ccc(NC(=O)CN(c2cccc([N+](=O)[O-])c2)S(C)(=O)=O)cc1	7	0	-10	-9	-13	69*
Cc1ccccc1C(=O)Nc1nnc(-c2ccco2)s1	-55	-18	-137	-39	-167	65*
CC(=O)Nc1ccc(NC(=O)c2cc(-c3cc(C)cc(C)c3O)n[nH]2)cc1	3	-31	-21	28	-6	-108
Cc1cc(Sc2nc(N)ncc2[N+](=O)[O-])ncn1	-3	14	0	14	-3	-12
CCOc1ccc(C(=O)NC(=S)Nc2cc(C)ccn2)cc1[N+](=O)[O-]	-2	-15	x	33	16	-11
CN(C)S(=O)(=O)c1cccc(-c2nnc3n2CCCCC3)c1	5	-1	9	3	32	4
N#CCCn1cc(/C=N/N=C2\NC(=O)C(CC(=O)O)S2)c(-c2ccc(F)cc2)n1 (stereo not given)	6	10	-21	10	18	-9
CCOc1ccccc1C(=O)Nc1c[nH]c(=O)[nH]c1=O	8	-10	-32	7	-2	62*
Clc1nc(CN2CCCCC2)nc2sc3c(c12)CCC3	10	1	-10	33	-9	-57
CCN(CC)CCCNC1=C(Cl)C(=O)c2ccccc2C1=O	5	-3	-3	17	20	76*
CCOc1ccc(-c2nnc(SCC(=O)N3CCNC3=O)o2)cc1	-75	-79	x	-115	-130	x
C=C1[C@H]2O[C@H]2[C@@H](OC(C)=O)[C@@]2(C)[C@@H](OC(C)=O)C[C@@H](OC(C)=O)[C@@](C)(O)[C@@H]2[C@@H](OC(C)=O)[C@@]2(O)[C@@H](C)C(=O)O[C@H]2[C@H]1Cl	-12	x	x	x	x	x
S=C(NCc1ccccc1)Nc1cccc2cnccc12	65*	18	-7	24	-15	7
Cc1ccc(C)c(OCC(=O)Nc2c[nH]c(=O)[nH]c2=O)c1	-4	-11	-3	21	-26	81*
CCSc1nnc(NC(=O)c2ccccn2)s1	-5	-15	-155	-5	-114	67*
CCCCn1c(SCC(=O)N2c3ccccc3CCc3ccccc32)nc2c1c(=O)n(C)c(=O)n2C	8	9	-12	38	21	74*
O=C(Nc1ccc(N2CCOCC2)c(S(=O)(=O)Nc2ccccc2Cl)c1)c1ccc(=O)[nH]n1	2	x	x	x	x	x
COc1ccccc1C(=O)NNC(=S)NC(=O)c1cc(OC)c(OC)c(OC)c1	7	4	-33	49	20	73*
CCc1n[nH]c(=S)n1/N=C/c1c(C)nn(-c2ccccc2)c1Cl	-2	8	-5	28	-36	106*
CC(NC(=O)Cn1ncc(Cl)c(Cl)c1=O)C12CC3CC(CC(C3)C1)C2 (stereo not given)	9	x	-6	x	x	88*
CCc1cc(C(=O)OC)c(NC(=O)CSc2nccn2C)s1	1	3	-20	12	-22	0
COc1ccccc1CNC(=O)CN1CCN(S(=O)(=O)c2cccs2)CC1	0	-3	-7	3	14	-2
CCC(NC(=O)NCc1ccc2c(c1)OCO2)(C(F)(F)F)C(F)(F)F	-8	0	-18	3	14	23

High-throughput results as filed in PubChem.
